Compound activity from PubChem BioAssay.
HPGD inh: qHTS Assay for Inhibitors of HPGD (15-Hydroxyprostaglandin Dehydrogenase); 15-hydroxyprostaglandin dehydrogenase [NAD(+)] (Homo sapiens), P15428; Potency, µM, usual class: inhibitors; 4.3% of 150,000 active; purified HPGD, NADH fluorescence kinetic, PGE2 substrate
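20 nM HPGD preincubated 15 min at room temperature with compound in 50 mM Tris-HCl pH 8, 0.01% Tween 20. Started with 1 mM NAD+ and 30 uM prostaglandin E2; NADH fluorescence (360/450 nm) read 5 times over 30-s intervals, last minus first.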
ALDH1A1 inh: qHTS Assay for Inhibitors of Aldehyde Dehydrogenase 1 (ALDH1A1); Aldehyde dehydrogenase 1A1 (Homo sapiens), P00352; Purified ALDH1A1, NADH fluorescence, propionaldehyde substrate; Potency, µM (top dose mostly 75.3 µM), usual class: inhibitors; 7.3% of 220,000 active; AID 1030, 2008
Target sequence (P00352 whole entry, looked up): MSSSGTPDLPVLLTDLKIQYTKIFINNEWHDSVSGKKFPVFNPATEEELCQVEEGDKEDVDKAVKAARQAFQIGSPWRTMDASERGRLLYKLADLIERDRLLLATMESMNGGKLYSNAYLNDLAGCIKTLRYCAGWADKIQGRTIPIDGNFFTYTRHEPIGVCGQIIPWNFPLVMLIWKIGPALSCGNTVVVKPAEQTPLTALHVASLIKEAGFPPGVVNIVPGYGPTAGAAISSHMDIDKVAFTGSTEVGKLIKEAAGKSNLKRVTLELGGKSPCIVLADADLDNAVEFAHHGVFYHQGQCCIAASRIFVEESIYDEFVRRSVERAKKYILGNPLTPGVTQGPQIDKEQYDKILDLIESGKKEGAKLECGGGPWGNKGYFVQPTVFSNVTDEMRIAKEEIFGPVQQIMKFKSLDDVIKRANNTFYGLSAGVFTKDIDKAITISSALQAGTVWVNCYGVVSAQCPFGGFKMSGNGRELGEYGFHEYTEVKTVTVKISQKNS
KDM4E inh: qHTS Assay for Inhibitors of Human Jumonji Domain Containing 2E (JMJD2E). Lysine-specific demethylase 4E (Homo sapiens), B2RXH2. JMJD2E catalytic domain, FDH-coupled NADH fluorescence (FDH is formaldehyde dehydrogenase). Potency, µM (doses to about 57.1 µM), most hits filed as inhibitors. 1.6% of 230,000 active; note: nearly all actives have a fitted effect of over 50% in size
PNC assembly inh: High Content Assay for Compounds that inhibit the Assembly of the Perinucleolar Compartment; PC3M PTB-GFP, PNC prevalence imaging, 16 h; stronger effect = lower value; 3.1% of 140,000 active; activity change (PNC), negative = inhibition, % at 10 µM;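 active = readout at or below -70, meaning at least 70% loss of cells showing the perinucleolar compartment, a nuclear body marking cancer cells; inconclusive = readout between -30 and a set limit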
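Read-out is percentage of cells bearing a perinucleolar compartment, from automated 20x imaging of fixed, Hoechst-stained PC3M PTB-GFP cells. Cells were seeded 4 h, then exposed 16 h to compound (23 nl of library stock) in duplicate plates.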
Large screens that a line does not name were inactive; ! = not active in a repeat. An excerpt weighted towards active compounds, which were near 11% of everything screened. Unless noted, calls come from the whole dose curve; as a rule, active = well fitted inhibition curve with a large enough effect (not every such curve was filed as active); inconclusive = small, poorly fitted or top-dose-only effect, or another doubt; inactive = no such curve, though single readings can be large or run the other way.

CC(=O)N1CCN(CC(=O)Nc2cc(S(=O)(=O)N3CCOCC3)ccc2C)CC1	none (no result: HPGD inh, PNC assembly inh)
Cc1ccccc1-n1nnnc1SCc1cc(=O)n2ccsc2n1	ALDH1A1 inh 0.63µM (no result: HPGD inh, PNC assembly inh)
COC(=O)c1cc(NC(=O)CN(c2ccc(OC)cc2)S(=O)(=O)c2ccc(F)cc2)ccc1Cl	PNC assembly inh -118.9
COc1ccc(C(=O)N2CCC3(CCCN(C(=O)NC(C)C)C3)CC2)cc1	none (no result: KDM4E inh, PNC assembly inh)
COCC(=O)Nc1ccc(C(C)C)cc1	HPGD inh 17.8µM, PNC assembly inh inconclusive
C/C(=N\NS(=O)(=O)c1cccc([N+](=O)[O-])c1)c1cccnc1	ALDH1A1 inh inconclusive (no result: HPGD inh, PNC assembly inh)
CN1/C(=C\C(=O)c2cccc(S(=O)(=O)N3CCCCC3)c2)C(C)(C)c2ccccc21	ALDH1A1 inh inconclusive, PNC assembly inh -88
COc1ccc(C(=O)Nc2ccc(Cl)c(S(=O)(=O)Nc3ccccc3OC)c2)cc1	ALDH1A1 inh inconclusive, PNC assembly inh inconclusive
CCc1ccc2[nH]c(=O)c(CN(Cc3ccc(F)cc3)C(c3nnnn3CCN3CCOCC3)C(C)C)cc2c1 (centres undefined)	ALDH1A1 inh inconclusive, KDM4E inh inconclusive, PNC assembly inh -81
CCOc1ccc(C(c2c(NC(=O)c3ccccc3)sc(C)c2C)N2CCN(C)CC2)cc1 (centres undefined)	HPGD inh inconclusive, ALDH1A1 inh inconclusive, KDM4E inh inconclusive, PNC assembly inh -81
CNCCOc1ccccc1OC(C)C	KDM4E inh inconclusive (no result: HPGD inh, PNC assembly inh)
Cc1ccccc1C(=O)Nc1ccc(N2CCCC2)cc1	ALDH1A1 inh inconclusive (no result: HPGD inh, PNC assembly inh)
COC(=O)c1ccc(O)cc1	none (no result: KDM4E inh, PNC assembly inh)
O=P(c1ccccc1)(c1ccccc1)N(c1ccccc1)c1ccccc1	none
CS(=O)(=O)N1CCC(Oc2ccccc2C(=O)NCCCc2cccnc2)CC1	none (no result: HPGD inh, PNC assembly inh)
O=C(CCc1ccc(O)cc1)c1c(O)cc(O)cc1O[C@@H]1O[C@H](CO)[C@@H](O)[C@H](O)[C@H]1O	HPGD inh inconclusive (no result: PNC assembly inh)
Cc1ccc(NC(=O)c2cc(N3C(=O)C4CC=CCC4C3=O)ccc2N2CCCCC2)cc1 (centres undefined)	HPGD inh inconclusive, ALDH1A1 inh inconclusive
CC1Cc2ccccc2N1C(=O)COc1ccc2c(c1)OCO2 (centres undefined)	none (no result: HPGD inh, PNC assembly inh)
CCn1c(SCc2ccc(C(=O)Nc3nccs3)cc2)nnc1-c1ccc(N)cc1	none
CCCCCCCN	none (no result: KDM4E inh, PNC assembly inh)
COc1ncc2ncc(=O)n(Cc3ccc(F)cc3)c2n1	none (no result: KDM4E inh, PNC assembly inh)
COC(=O)c1ccc2c(=O)[nH]c(CSc3nc(C)cs3)nc2c1	ALDH1A1 inh 24µM, KDM4E inh inconclusive (no result: HPGD inh, PNC assembly inh)
c1ccc(C(c2cccc3c2ccc2ccccc23)[C@H](c2ccccc2)c2cccc3c2ccc2ccccc23)cc1 (some centres undefined)	none (no result: KDM4E inh, PNC assembly inh)
C=CCNC(=O)/C(=C/c1cccc([N+](=O)[O-])c1)NC(=O)c1ccco1	none (no result: HPGD inh, PNC assembly inh)
CN(C)c1nc(N)nc(CSc2n[nH]c(-c3ccccc3)n2)n1	HPGD inh 4µM
CCN(CC)Cc1c(C(=O)N2CCc3ccccc3C2)nc2ccc(Cl)cn12	ALDH1A1 inh 13µM (no result: HPGD inh, PNC assembly inh)
CCCOc1ccc(N2C(=O)CC(N3CCCC(C(=O)N4CCCC4)C3)C2=O)cc1 (centres undefined)	ALDH1A1 inh 18µM, PNC assembly inh inconclusive
Nc1ncnc2c1C1(CCCCC1)Cc1ccccc1-2	ALDH1A1 inh inconclusive, KDM4E inh inconclusive
Cc1ccc(CNC(=O)C2CC(c3cccc([N+](=O)[O-])c3)=NO2)o1 (centres undefined)	ALDH1A1 inh inconclusive
O=C(NC(=S)NCCC1=CCCCC1)c1ccccc1Br	ALDH1A1 inh 7.1µM (no result: HPGD inh, PNC assembly inh)
NC=O	none (no result: KDM4E inh, PNC assembly inh)
COc1ccccc1/C=N/N1C(=O)C2C3C=CC(CC3)C2C1=O (centres undefined)	ALDH1A1 inh 7.1µM (no result: HPGD inh, PNC assembly inh)
COc1cc(C(=O)NC(=S)Nc2ccc3oc(=O)ccc3c2)cc(OC)c1OC	none
Cc1ccccc1NS(=O)(=O)c1ccc2c(c1)n(C)c(=O)n2C	ALDH1A1 inh inconclusive (no result: HPGD inh, PNC assembly inh)
COc1cc(OC)cc(C(=O)NNC(=S)Nc2ccc(S(N)(=O)=O)cc2)c1	ALDH1A1 inh 11µM (no result: HPGD inh, PNC assembly inh)
O=C(/C=C/c1c(Cl)cccc1Cl)NCc1ccco1	HPGD inh inconclusive
Cc1ccccc1CSCCNS(C)(=O)=O	none
CCCCSc1nnc2c(n1)OC(C(=O)c1ccccc1)Nc1ccccc1-2 (centres undefined)	ALDH1A1 inh 20µM
COC(=O)c1ccc(CSc2n[nH]c(-c3ccccc3)n2)o1	none (no result: HPGD inh, PNC assembly inh)
Cc1cc(C)cc(NC(=O)CCN2CCCC2)c1	none (no result: HPGD inh, PNC assembly inh)
O=C1C(Cl)=C(NCCCN2CCOCC2)C(=O)N1CCc1ccccc1	ALDH1A1 inh 7.9µM
O=C(OCn1ncc(Cl)c(Cl)c1=O)c1ccc(C(F)(F)F)cc1	ALDH1A1 inh 3.5µM
CCN(CC)c1ccc(C(=O)N/N=C(\C)c2ccc(O)cc2)cc1	ALDH1A1 inh 25.1µM
CCNC(=S)N(Cc1cc2cccc(C)c2[nH]c1=O)C1CCCC1	ALDH1A1 inh inconclusive, PNC assembly inh -119.3
CCC(=Nc1ccc(N)cc1)C1=C(O)C(C(=O)OC)C(C)(C)CC1=O (centres undefined)	KDM4E inh 8.91µM (no result: HPGD inh)
S=c1nc(-c2ccccc2)[nH]c2ccc(Br)cc12	none (no result: HPGD inh, ALDH1A1 inh, PNC assembly inh)
O=c1cc(CCl)nc2sc3ccccc3n12	none (no result: HPGD inh, PNC assembly inh)
CC(=O)N(NC(=O)c1ccccc1Cl)C1CC(=O)N(c2ccc(C)cc2)C1=O (centres undefined)	none
C=C1N(c2ccccc2)C(=O)OC1(C)C	none
Cc1cccc(NC(=O)CN2C(=O)N/C(=C/c3cc(C)n(C)c3C)C2=O)c1	KDM4E inh 31.6µM (no result: HPGD inh, PNC assembly inh)
C/C(CCC(C)C)=N\NC(=O)COc1ccccc1-c1ccccc1	ALDH1A1 inh 7.1µM (no result: HPGD inh, PNC assembly inh)
Cc1c(/C(O)=C2\C(=O)C(=O)N(CCCN(C)C)C2c2ccccc2)cnn1-c1ccccc1 (centres undefined)	HPGD inh 20µM, ALDH1A1 inh inconclusive
CC(=O)C1C(c2ccccc2Cl)NC(=O)NC1(O)C(F)(F)F (centres undefined)	none
Cc1nnc(Sc2cc(C(=O)NCCCN(C)Cc3ccccc3)c3ccccc3n2)s1	none
COCCn1c(=O)c(-c2ccccc2)nc2cnc(Nc3cccc(OC)c3)nc21	none (no result: HPGD inh, KDM4E inh, PNC assembly inh)
O=C(N/N=C/c1cc([N+](=O)[O-])ccc1O)C12CC3CC(CC(C3)C1)C2	ALDH1A1 inh 0.89µM, KDM4E inh inconclusive (no result: HPGD inh, PNC assembly inh)
NC(=O)N/N=C/c1cc(Br)ccc1OC(=O)c1ccccc1	PNC assembly inh -81.0
C=NCc1cc2c(OC[C@@H](O)CNC(C)(C)C)cccc2[nH]1	none (no result: HPGD inh, KDM4E inh, PNC assembly inh)
